Rows were chosen to be rich in hits. Some 0.79% of all compounds tested hit in one or more screens of this group.
HDAC3 inh = HDAC3 deacetylase inhibitors, primary screen, biochemical, fluorescence, cell-free homogeneous. recombinant HDAC3, fluorogenic peptide/trypsin coupled. inhibition, % at 8.3 µM. 0.15% of 320,000 active. Histone deacetylase 3 (Homo sapiens), O15379. AID 2718, 2010; in the data active = inhibition above about 26%, passing the limit was not always enough
LANA-H2A inh = blockers of LANA interaction with H2A/H2B – biochemical, FP readout, HTS, primary screen; Protein LANA1 (Human herpesvirus 8 type P (isolate GK18)), Q9QR71; cell-free LANA-H2A/H2B peptide, fluorescence polarization; inhibition, % (no concentration beside the values); 0.6% of 320,000 active; in the data active = inhibition mostly above about 10%, no sharp cut-off; inactive = mostly below about 6.7%
iPSC survival up = enhancers of single-cell hiPSC survival, primary screen, ATPlite luminescence; 100% = ROCK inhibitor wells, 0% = DMSO; survival enhancement, % at 20 µM; 0.044% of 360,000 active; AID 602274, 2012; in the data active = survival enhancement above about 18%;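 also: cells exposed to compounds for 16 hours before the ATP read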
DAGLB inh = DAGLB lipase inhibitors, primary screen, biochemical, fluorescence, HTS; Diacylglycerol lipase-beta (Homo sapiens), Q8NCG7; HEK293T DAGLB membrane lysate, EnzChek fluorogenic substrate; inhibition, % at 5.17 µM; 0.059% of 340,000 active; in the data active = inhibition above about 34%;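 also: 0% = enzyme with vehicle and 100% = wells lacking enzyme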
DAGLB inh conf = DAGLB lipase inhibitors, retest, confirmation, biochemical, fluorescence, HEK293T membranes. shares compounds with DAGLB inh. HEK293T DAGLB membrane lysate, EnzChek fluorogenic substrate. inhibition, % at 5.17 µM. 73% of 190 active;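 active = mean inhibition over triplicate wells above a set limit taken from the primary lipase screen, cut at about 34% in these data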;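 also: 0% = DAGLB with DMSO and 100% = wells lacking DAGLB enzyme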
Numbers without * were called inactive; . = no result shown; + = active, no number.

SMILES | HDAC3 inh | LANA-H2A inh | iPSC survival up | DAGLB inh | others
O=C1NCN(c2ccccc2)C12CCN(C(c1cccc3ccccc13)c1nnnn1-c1ccc3c(c1)OCCO3)CC2 (stereo unspecified) | . | . | 1.4 | .
CCOC(=O)c1cn2nc(OP(=S)(OCC)OCC)cc2nc1C | 3.5 | -4.3 | 0.6 | -3.0
Nc1ccc2ccc3cccc[n+]3c2c1 | -2.5 | 35.9* | -0.6 | -84.3
NP(=O)(OCCCc1ccccc1)Oc1ccc(Cl)cc1 (stereo unspecified) | 0.2 | 0.5 | -1.2 | 35.3* | DAGLB inh conf=34.8*
c1ccc2[nH]c(CCN3CCCCC3)nc2c1 | . | . | -0.1 | -2.7
O=C1CC23c4ccccc4N4C(=O)CC5OCC=C6CN1C2CC6C5C43 (stereo unspecified) | . | . | 1.5 | -0.9
COC(=O)C1=C(c2ccc(F)cc2F)C[C@@H]2CC[C@H]1N2C(=O)N1CCCCC1 | 3.9 | 3.4 | 0.8 | -2.4
C[C@]1(O)CCC2C3CC[C@H]4C[C@@H](OC(=O)[C@@H](N)CCCCN)CC[C@]4(C)C3CC[C@@]21C (stereo partly specified) | . | . | -1.1 | 1.6
N=C(N)c1c(O)n(C2CCCCC2)c(=O)n(C2CCCCC2)c1=O | 28.4* | -0.2 | 2.1 | -0.8
CCOP(=S)(OCC)Oc1nc(Cl)c(Cl)cc1Cl | -5.9 | + | -0.9 | -3.6

Source: PubChem BioAssay (several laboratories)
